Results: the supplement of paper PMC7380943
Where a name gives a salt, the structure may show the parent alone.

The molecules below were run on CLZ3 (HCA2 human fibroblast dual HR-NHEJ reporter) (assay: HR repair efficiency (tdTomato+ cells) relative to control (log10 fold); higher = more homologous recombination). Conditions: 5 µM; doxycycline 0.5 ug/mL.
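Also: compound given one day before doxycycline, which switches on I-SceI endonuclease expression to create double-strand breaks within the integrated reporter.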

| Compound | HR repair efficiency (log10) |
| --- | --- |
| NC(=O)NC1NC(=O)NC1=O (configuration not stated) [Allantoin] | 0.00746 |
| COc1ccc(CCO[C@@H]2O[C@H](CO[C@@H]3OC[C@H](O)[C@H](O)[C@H]3O)[C@@H](OC(=O)/C=C/c3ccc(O)c(OC)c3)[C@H](O[C@@H]3O[C@@H](C)[C@@H](O)[C@@H](O)[C@H]3O)[C@H]2O)cc1O [Angoroside C] | 0.3 |
| COc1ccc2cc3[n+](cc2c1OC)CCc1cc2c(cc1-3)OCO2 [Berberine hydrochloride] | -0.283 |
| COc1cc2oc(=O)ccc2c(OC)c1C[C@@H](O)C(C)(C)O [Toddalolactone] | 0.018 |
| COc1cc(O)c(CC=C(C)C)c(O)c1C(=O)/C=C/c1ccc(O)cc1 [Xanthohumol] | 0.0483 |
| CC1CCC(C(C)C)C(O)C1 (configuration not stated) [Menthol] | -0.0345 |
| CC1(C)O[C@H]2CC(=O)OC[C@]23[C@H]2CC[C@@]4(C)[C@H](c5ccoc5)OC(=O)[C@H]5O[C@]54[C@]2(C)C(=O)C[C@@H]13 [Limonin] | -0.00925 |
